About 2,000 (36%) of roughly 5,500 compounds were called active. About 18% were inconclusive and are not listed. No stated cut-off is given here; in the data, active means normalized growth mostly below about 0.91 (no sharp cut-off); inconclusive means no clear call, values can overlap the other calls; inactive means mostly above about 0.92. The list shows a part of the results.
Assay: chemical genetic growth profiling, strain panel (AID 1159580);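 further: tested at 20 µM; growth read once vehicle control cultures reached saturation at 30 °C; 1 = growth at the plate median or of vehicle wells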
Details: S. cerevisiae deletion strains, growth OD
[1] = locus YDL101C, strain DUN1, stronger effect = lower value
[2] = locus YDR150W, strain NUM1, stronger effect = lower value
[3] = locus YGR078C, strain PAC10, stronger effect = lower value
[4] = locus YHR030C, strain SLT2, stronger effect = lower value
[5] = locus YJR075W, strain HOC1, stronger effect = lower value
[6] = locus YMR263W, strain SAP30, stronger effect = lower value
[7] = locus YNL128W, strain TEP1, stronger effect = lower value
[8] = locus YNL153C, strain GIM3, stronger effect = lower value
[9] = locus YNL322C, strain KRE1, stronger effect = lower value
[10] = locus YPL055C, strain LGE1, stronger effect = lower value
[11] = locus YAL040C, strain CLN3, stronger effect = lower value
[12] = locus YCL061C, strain MRC1 (second series), stronger effect = lower value
[13] = locus YDR363W, strain ESC2, stronger effect = lower value
[14] = locus YER002W, strain NOP16, stronger effect = lower value
[15] = locus YMR307W, strain GAS1, stronger effect = lower value
[16] = locus YNL175C, strain NOP13, stronger effect = lower value
[17] = locus YNL197C, strain WHI3, stronger effect = lower value
[18] = locus YNL224C, strain SQS1, stronger effect = lower value
[19] = locus YOR083W, strain WHI5 (second series), stronger effect = lower value

Measured: normalized growth

CCCC(C)(SCC(=O)O)SCC(=O)O
inactive: locus YAL013W, strain DEP1, stronger effect = lower value 1 | locus YBR229C, strain ROT2, stronger effect = lower value 1 | [1] 1.09 | [2] 1.03 | locus YEL061C, strain CIN8, stronger effect = lower value 0.951 | [3] 1.02 | [4] 1.03 | locus YHR087W, strain rtc3, stronger effect = lower value 0.98 | locus YJL187C, strain SWE1, stronger effect = lower value 1 | locus YJR043C, strain POL32, stronger effect = lower value 1.01 | [5] 1.04 | locus YKL190W, strain CNB1, stronger effect = lower value 0.992 | locus YLR039C, strain RIC1, stronger effect = lower value 0.981 | locus YLR058C, strain SHM2 (second series), stronger effect = lower value 0.984 | locus YLR085C, strain ARP6, stronger effect = lower value 1.02 | locus YLR262C, strain YPT6, stronger effect = lower value 1.02 | locus YML094W, strain GIM5, stronger effect = lower value 0.993 | locus YMR219W, strain ESC1, stronger effect = lower value 0.999 | [6] 1.01 | [7] 0.985 | [8] 1.04 | locus YNL298W, strain CLA4 (second series), stronger effect = lower value 1.02 | [9] 0.993 | locus YNR030W, strain Alg12, stronger effect = lower value 1.01 | locus YOL006C, strain TOP1, stronger effect = lower value 1 | [10] 1 | locus YPL241C, strain CIN2, stronger effect = lower value 1.05 | locus YPR135W, strain CTF4, stronger effect = lower value 1.08

CCCCCCCCCCCCCCSCC(=O)O
inactive: [11] 0.97 | [12] 1.01 | [2] 0.997 | [13] 0.993 | [14] 0.937 | [3] 0.998 | locus YGR229C, strain SMI1, stronger effect = lower value 0.959 | [5] 0.99 | [6] 1 | [15] 0.992 | [16] 0.938 | [17] 0.957 | [18] 0.954 | [10] 0.955
active: [19] 0.825

N#CC(Cc1ccc(O)c(O)c1)C(=O)N1CCc2ccccc21 (stereo not drawn)
inactive: [11] 0.961 | [12] 0.986 | [2] 0.997 | [13] 0.97 | [14] 1.01 | [5] 0.995 | [15] 0.986 | [7] 0.996 | [8] 0.977 | [16] 0.999 | [17] 1.02 | [18] 0.994 | [9] 0.952 | [19] 0.965

C=CC(=O)N1CCc2cc([N+](=O)[O-])ccc21
active: locus YAR019C, strain CDC15, stronger effect = lower value 0.735 | locus YBL105C, strain PKC1, stronger effect = lower value 0.778 | locus YBR135W, strain CKS1, stronger effect = lower value 0.766 | locus YBR136W, strain MEC1, stronger effect = lower value 0.764 | locus YBR160W, strain CDC28, stronger effect = lower value 0.791 | locus YDL017W, strain CDC7, stronger effect = lower value 0.8 | locus YDL028C, strain MPS1, stronger effect = lower value 0.796 | [1] 0.789 | locus YDL108W, strain KIN28, stronger effect = lower value 0.798 | locus YDL132W, strain cdc53, stronger effect = lower value 0.725 | locus YDL214C, strain PRR2, stronger effect = lower value 0.37 | locus YDR052C, strain DBF4, stronger effect = lower value 0.827 | locus YDR054C, strain cdc34, stronger effect = lower value 0.689 | locus YDR226W, strain ADK1, stronger effect = lower value 0.839 | locus YDR477W, strain SNF1, stronger effect = lower value 0.335 | locus YER123W, strain YCK3, stronger effect = lower value 0.236 | locus YER133W, strain GLC7, stronger effect = lower value 0.275 | locus YFL009W, strain cdc4, stronger effect = lower value 0.739 | locus YFL029C, strain CAK1, stronger effect = lower value 0.72 | locus YFR003C, strain YPI1, stronger effect = lower value 0.807 | locus YFR019W, strain FAB1, stronger effect = lower value 0.369 | locus YFR028C, strain CDC14, stronger effect = lower value 0.805 | locus YGR040W, strain KSS1, stronger effect = lower value 0.287 | locus YGR052W, strain FMP48, stronger effect = lower value 0.308 | locus YGR092W, strain DBF2, stronger effect = lower value 0.12 | [4] 0.253 | locus YHR079C, strain IRE1, stronger effect = lower value 0.255 | locus YHR082C, strain KSP1, stronger effect = lower value 0.263 | locus YHR205W, strain SCH9, stronger effect = lower value 0.228 | locus YIL147C, strain SLN1, stronger effect = lower value 0.794 | locus YJL095W, strain BCK1, stronger effect = lower value 0.276 | locus YJL157C, strain FAR1, stronger effect = lower value 0.315 | locus YJR016C, strain ILV3, stronger effect = lower value 0.742 | locus YJR066W, strain TOR1 (second series), stronger effect = lower value 0.24 | locus YJR066W, strain TOR1, stronger effect = lower value 0.274 | locus YKL048C, strain ELM1, stronger effect = lower value 0.556 | locus YKL067W, strain YNK1, stronger effect = lower value 0.35 | locus YKL101W, strain HSL1, stronger effect = lower value 0.46 | locus YKL193C, strain SDS22, stronger effect = lower value 0.729 | locus YKL203C, strain TOR2, stronger effect = lower value 0.355 | locus YLR113W, strain HOG1, stronger effect = lower value 0.247 | locus YLR133W, strain CKI1, stronger effect = lower value 0.409 | locus YLR403W, strain SFP1, stronger effect = lower value 0.271 | locus YML070W, strain DAK1, stronger effect = lower value 0.311 | locus YMR001C, strain CDC5, stronger effect = lower value 0.744 | locus YMR205C, strain PFK2 (second series), stronger effect = lower value 0.424 | locus YMR277W, strain FCP1, stronger effect = lower value 0.746 | locus YNL006W, strain LST8, stronger effect = lower value 0.754 | locus YNL020C, strain ARK1, stronger effect = lower value 0.412 | locus YNL161W, strain CBK1, stronger effect = lower value 0.737 | locus YNL183C, strain NPR1, stronger effect = lower value 0.22 | locus YNL207W, strain RIO2, stronger effect = lower value 0.757 | locus YNL222W, strain SSU72, stronger effect = lower value 0.734 | locus YNL307C, strain MCK1 (second series), stronger effect = lower value 0.323 | locus YOL078W, strain AVO1, stronger effect = lower value 0.71 | locus YOL136C, strain PFK27, stronger effect = lower value 0.316 | locus YOR061W, strain CKA2, stronger effect = lower value 0.498 | locus YOR119C, strain RIO1, stronger effect = lower value 0.334 | locus YOR231W, strain MKK1, stronger effect = lower value 0.255 | locus YOR329C, strain SCD5, stronger effect = lower value 0.759 | locus YPL031C, strain PHO85, stronger effect = lower value 0.268 | locus YPL153C, strain RAD53, stronger effect = lower value 0.273 | locus YPL204W, strain HRR25, stronger effect = lower value 0.282 | locus YPL209C, strain IPL1, stronger effect = lower value 0.778 | locus YPL256C, strain CLN2, stronger effect = lower value 0.299 | locus YPR025C, strain CCL1, stronger effect = lower value 0.764 | locus YPR106W, strain ISR1, stronger effect = lower value 0.864 | strain NNK1, stronger effect = lower value 0.824 | strain TSCII, stronger effect = lower value 0.643
inactive: locus YJL128C, strain PBS2, stronger effect = lower value 0.842 | locus YPR111W, strain DBF20, stronger effect = lower value 0.887
